This note sets out measurements from PubChem BioAssay AID687016 (The Scripps Research Institute Molecular Screening Center, 2013).

Each structure is given as a SMILES string. Screen size: about 370,000 compounds; about 2,800 (0.76%) were called active. Shown is part of a subset that was picked to be rich in actives. A number with no mark means an inactive call. No stated cut-off is given here; in the data, active means inhibition above about 21%; inactive means the rest.

For the assay, the target named is E3 ubiquitin-protein ligase UHRF1 (Homo sapiens) (UniProt Q96T88). As to the kind of experiment: blockers of UHRF1 binding to methyl-oligo – biochemical, TR-FRET, human UHRF1, single concentration, counter-screen for MBD2 inhibitor project, primary screen (AID 687016).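 Further: UHRF1 SRA domain binding a hemimethylated CpG hairpin DNA probe; 0% = median of test compound wells and 100% = reference inhibitor.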 Conditions: UHRF1 binding to methylated oligo, at 4.4 µM, active compounds read high.
Chain of E3 ubiquitin-protein ligase UHRF1 (Homo sapiens) (Q96T88 whole entry, looked up, the tested form may be a part): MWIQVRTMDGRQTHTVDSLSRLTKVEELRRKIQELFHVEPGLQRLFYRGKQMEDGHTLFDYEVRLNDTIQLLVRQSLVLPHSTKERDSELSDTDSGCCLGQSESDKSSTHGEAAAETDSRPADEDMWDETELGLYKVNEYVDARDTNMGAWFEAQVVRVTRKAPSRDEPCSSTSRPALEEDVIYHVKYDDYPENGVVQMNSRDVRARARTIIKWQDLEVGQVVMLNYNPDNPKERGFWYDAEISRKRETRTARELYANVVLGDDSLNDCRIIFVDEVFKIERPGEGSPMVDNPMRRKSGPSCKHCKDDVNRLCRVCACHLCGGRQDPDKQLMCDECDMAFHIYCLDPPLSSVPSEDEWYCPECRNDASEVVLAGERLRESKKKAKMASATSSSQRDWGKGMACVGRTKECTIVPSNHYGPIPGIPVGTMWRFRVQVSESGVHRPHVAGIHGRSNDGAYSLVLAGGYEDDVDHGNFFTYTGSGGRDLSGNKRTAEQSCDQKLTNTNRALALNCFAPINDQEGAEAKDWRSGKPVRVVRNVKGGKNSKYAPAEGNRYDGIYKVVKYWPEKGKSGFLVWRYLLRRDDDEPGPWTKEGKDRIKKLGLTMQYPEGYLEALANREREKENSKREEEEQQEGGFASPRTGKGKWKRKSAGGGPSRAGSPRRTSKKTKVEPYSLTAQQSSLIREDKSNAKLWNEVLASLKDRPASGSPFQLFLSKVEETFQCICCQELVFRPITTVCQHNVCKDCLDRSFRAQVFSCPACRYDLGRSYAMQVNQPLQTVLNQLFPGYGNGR
Turning to `COc1ccccc1C1=CC(=O)C[C@H](c2ccc(F)cc2)C1`, the inhibition is 1.8%.

Take `COc1ccc(-n2c(SCC(=O)Nc3ccccc3-c3ccccc3)nnc2-c2cccnc2)cc1`: the inhibition was 1.25%.

As to `CCOC(=O)c1ccn(-c2nc(-c3ccco3)cc(C(F)(F)F)n2)n1`, the inhibition was 1.45%.

Regarding `Nc1ncnc2c1ncn2[C@@H]1O[C@H](C(=O)NCC(F)(F)F)[C@@H](O)[C@H]1O`, the inhibition was -0.85%.

Turning to `CCCCn1c(N)c(N(CC(C)C)C(=O)c2ccc(Br)o2)c(=O)[nH]c1=O`, the inhibition was 0.08%.

On to `O=c1ccc2c(-c3ccccc3S(=O)(=O)O)c3ccc(O)c(O)c3oc-2c1O`, for which the inhibition was 82.5% (active).

With `Cc1cc(C)cc(OCC(=O)NCc2cc(C)nc3ccccc23)c1`, the inhibition is 37.5% (active).

In the case of `CSc1ccc(C=Nn2c(-c3ccc(F)cc3)n[nH]c2=S)cc1`, the inhibition was -0.35%.

Turning to `O=C(OCC#CCSc1nnc(-c2ccco2)o1)c1ccc(F)cc1`, the inhibition is -3.52%.

On to `CCOCCOC(=O)C1=C(C)NC(=O)NC1c1ccc2c(c1)OCO2` (configuration not stated), for which the inhibition is 31.3% (active).

With `O=C(CC(n1cncn1)C(Cl)(Cl)Cl)c1ccc([N+](=O)[O-])cc1` (configuration not stated), the inhibition was 0.74%.

Consider `Cc1cc2c(c(=O)n1Cc1ccco1)C(c1ccccc1)C(C#N)=C(N)O2` (configuration not stated), for which the inhibition was 32.8% (active).

With `COc1cccc(N2CCN(CC(=O)N(C)Cc3ccc(F)cc3)CC2)c1`, the inhibition is -0.26%.

`NC(=O)c1ccc(CN2CCC(Cc3ccccc3)CC2)cc1`: the inhibition was -0.37%.

For the compound `O=C(Cn1ncc2c3ccccc3n(Cc3ccccc3)c2c1=O)NCCCN1CCOCC1`, the inhibition is 0.46%.

Consider `O=C(CCS(=O)(=O)c1ccccc1)Nc1ccc(Cl)c(Cl)c1`, for which the inhibition is 3.31%.

On to `CCCCN1C(=O)C(CC(=O)NCc2cccs2)CC(C(=O)N2CCOCC2)=C1C` (configuration not stated), for which the inhibition was 22.9% (active).

For the compound `O=C(NC1CCC1)c1ccc(C#CC2CC2)cn1`, the inhibition is 1.8%.

On to `COc1cccc(CN(C)C(=O)CC[C@H]2O[C@@H](n3cnc4c(NC(=O)c5ccccc5)ncnc43)[C@H](O)[C@@H]2O)c1`, for which the inhibition is 0.17%.

`C#CCCN([C@H](C(=O)OC)C(C)C)S(=O)(=O)c1ccc(F)cc1Br`: the inhibition was -0.78%.

As for `COc1ccc(COC[C@H](CC(C)C)N2CCN(C(=O)c3cccc(C(F)(F)F)c3)CCC2=O)cc1`, the inhibition was 21.1% (active).

On to `Fc1ccc(Br)cc1/C=N/n1cnnc1`, for which the inhibition is -0.98%.

For the compound `O=C(NCc1ccc(Cl)cc1)NCc1ccc(Cl)cc1`, the inhibition was 24.9% (active).

As for `CC1CCN(c2ccc(C(=O)O)cc2NS(=O)(=O)c2ccc(Br)s2)CC1`, the inhibition is -1.98%.

Turning to `O=C(CSc1nnc(COc2ccccc2)n1Cc1ccco1)c1ccc2ccccc2c1`, the inhibition is -1.9%.

Take `COC(=O)[C@]12C[C@H](CC(=O)N3CCOCC3)C(=O)N(Cc3ccc(Cl)cc3Cl)C1=C[C@H](COCc1ccccc1)O[C@@H]2C`: the inhibition is 0.29%.

With `O=C(CN1CCCCCC1)Nc1c(Cl)cc(Cl)cc1Cl`, the inhibition is -0.79%.

Regarding `COc1cccc(Cn2cc(COC(=O)Nc3ccc(F)cc3)nn2)c1`, the inhibition is 0.48%.

For `COC(=O)c1ccc2nc(-c3ccc(F)cc3)c(Cc3ccc(C)cc3)n2c1`, the inhibition was 22.9% (active).

In the case of `c1coc(CCNc2ncnc3ccc(-c4ccc5c(c4)OCO5)cc23)c1`, the inhibition was -3.63%.

In the case of `COc1ccc(CCNC(=O)CCn2c(=O)c3ccccc3n(CC(=O)NCC3CCCO3)c2=O)cc1OC` (configuration not stated), the inhibition is 2.05%.

For `O=C(CN1CCCCCC1)Nc1ccc(S(=O)(=O)N2CCCCC2)cc1`, the inhibition is 62.1% (active).

Take `CCC(=O)OCCCN1C(=O)CCC12CCC(c1ccccc1)CC2` (configuration not stated): the inhibition was -3.69%.

On to `COc1ccc(C)c(Cn2c(-c3nonc3N)nc3ccccc32)c1`, for which the inhibition was -5.53%.

For the compound `CCCc1nc2c3ccccc3ccn2c1Cc1ccccc1C(F)(F)F`, the inhibition was 22.9% (active).

Turning to `COCCN(C(=O)c1ccco1)c1nnc(-c2ccc(OC)cc2)s1`, the inhibition was -1.02%.

For `CCOC(=O)[C@]12CCCCC/C=C\1N(Cc1ccc(OC)cc1)C(=O)[C@H]2CC(=O)NCCCN1CCCC1=O`, the inhibition is -0.93%.

With `C=CCN1C(C(=O)OC)CN(Cc2cn(Cc3ccccc3)nn2)CCS1(=O)=O` (configuration not stated), the inhibition was 15.8%.

Consider `Cc1ccc(NC(=O)Nc2cc(C)nn2-c2ccccc2)cc1`, for which the inhibition was -0.03%.

Turning to `Nn1c(SCC(=O)Nc2cccc3ccccc23)nnc1-c1cc(-c2ccc(F)cc2)n[nH]1`, the inhibition was -1.05%.

With `COc1ccc([C@H]2OC(=O)C[C@H]2C(=O)N2CCN(c3ccccc3F)CC2)cc1OC`, the inhibition is -2.23%.

For `Cc1ccc(NC(=S)NNC(=O)CSc2nnc(SCc3ccccc3Cl)s2)cc1`, the inhibition was -10.8%.

With `CC(C)N1CCCCC(NC(=O)c2ccc3ccccc3c2)C1=O` (configuration not stated), the inhibition is -2.66%.

Turning to `CC(C)c1ccc(NC2CCCN(C(=O)c3ccncc3)C2)cc1` (configuration not stated), the inhibition was 1.9%.

As for `CS(=O)(=O)c1cccc(-c2ccc3nncn3c2)c1`, the inhibition is 4.75%.

In the case of `Cc1ccc(C(=O)COC(=O)CCCC(=O)NC2CCCCC2)cc1[N+](=O)[O-]`, the inhibition was 48.1% (active).

On to `CN(C(N)=NC(=O)/C=C/c1ccccc1)C(C#Cc1ccccc1)Cc1ccccc1` (configuration not stated), for which the inhibition is -1.59%.

As to `Cn1nccc1/C=N\NC(=O)c1ccc(Cl)cc1`, the inhibition is 4.97%.

`COc1ccc(CC(=O)Nc2ccc(-c3nnc(-c4ccc(C)cc4)o3)cc2)cc1`: the inhibition is 22.5% (active).

As to `CC(C)CNc1cccc2c1S(=O)(=O)N(Cc1cn(Cc3ccccc3C(F)(F)F)nn1)Cc1ccccc1O2`, the inhibition was 1.83%.

In the case of `CC(C)(C)C(=O)Nc1ccc(-c2cn3cccnc3n2)cc1`, the inhibition was -3.25%.

In the case of `C=C(C)C1CC23C(=O)C4(C(=O)c5ccccc5)C[C@@]5(C)CCC(CC2C1(C)C)(C4=O)C35OC` (some centres not stated), the inhibition is 0.2%.

Consider `O=C(N1CCOCC1)N1CC[C@H]2[C@H](CCCN2Cc2ccc(F)cc2)C1`, for which the inhibition was -1.64%.

Take `O=C1Nc2ccccc2OC1CC(=O)N1CCCCCCC1` (configuration not stated): the inhibition is -2.05%.

Turning to `COc1ccc(Cn2ccc3ccc(-c4ccc5ccn(Cc6ccccc6C)c5c4)cc32)cc1`, the inhibition was -0.92%.

Regarding `CC(C)(COC(=O)Nc1ccccc1)COC(=O)Nc1ccccc1`, the inhibition was -1.28%.

As to `Cc1cc2c(cc1C)N(Cc1ccccc1)C1=NCCCN12`, the inhibition was -2.05%.
